How the values were obtained:
Assay in all cases: DAPPL (digital affinity profiling via proximity ligation, sequencing); 10 mM Tris-HCl pH 7.5, 50 mM NaCl, 1 mM DTT, 4% glycerol, room temperature, 30 min; GST-TFs on glutathione beads, 16-mer random dsDNA library, 0.1% formaldehyde crosslink after washing; high values mean tight binding
FEV = molecular target: T1, FEV (Homo sapiens, UniProt Q99581 1-238); settings: protein: recombinant; tags: N-terminal GST; dsDNA, one strand shown
T1 sequence: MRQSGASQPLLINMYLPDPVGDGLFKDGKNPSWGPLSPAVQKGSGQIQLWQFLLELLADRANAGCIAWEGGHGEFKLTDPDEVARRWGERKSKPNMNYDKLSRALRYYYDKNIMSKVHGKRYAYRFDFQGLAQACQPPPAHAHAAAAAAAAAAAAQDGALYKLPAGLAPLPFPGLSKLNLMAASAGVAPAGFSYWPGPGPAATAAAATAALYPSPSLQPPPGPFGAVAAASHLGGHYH
Method in brief: (§1)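 Beads coated with glutathione captured GST-fused human transcription factors that had been expressed in yeast, and the factors were then given DNA barcodes and pooled with a tag-only sample. The pools were incubated with 200 nmole of a random double-stranded 16-mer DNA library in Tris/NaCl/DTT/glycerol buffer for 30 min at room temperature, washed, crosslinked with 0.1% formaldehyde and proximity-ligated with BsaI/T4 ligase at 37 °C for 1 h. PCR amplification and Illumina NextSeq500 sequencing came last. Binding signal is each hexamer's read frequency for a factor divided by its frequency for the tag-only sample.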

ETV5 = ETV5 (Homo sapiens, UniProt P41161 1-510); settings: protein: recombinant; tags: N-terminal GST; dsDNA, one strand shown
Method in brief: as §1

HSF1 = HSF1 (Homo sapiens, UniProt Q00613 1-529); settings: protein: recombinant; tags: N-terminal GST; chain copies: 3; dsDNA, one strand shown
Method in brief: as §1

SPIC = molecular target: T2, SPIC (Homo sapiens, UniProt Q8N5J4 1-248); settings: protein: recombinant; tags: N-terminal GST; dsDNA, one strand shown
T2 sequence: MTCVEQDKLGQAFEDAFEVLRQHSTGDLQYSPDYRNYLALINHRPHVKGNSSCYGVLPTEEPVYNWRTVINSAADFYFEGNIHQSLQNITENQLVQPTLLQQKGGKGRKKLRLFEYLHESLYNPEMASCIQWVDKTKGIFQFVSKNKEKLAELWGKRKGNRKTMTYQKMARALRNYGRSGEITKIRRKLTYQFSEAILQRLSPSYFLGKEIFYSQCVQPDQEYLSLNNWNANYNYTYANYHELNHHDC
Method in brief: as §1

ELF4 = ELF4 (Homo sapiens, UniProt Q99607 1-663); settings: protein: recombinant; tags: N-terminal GST; dsDNA, one strand shown
Method in brief: as §1

ELK4 = molecular target: T3, ELK4 (Homo sapiens, UniProt P28324-2 1-405); settings: protein: recombinant; tags: N-terminal GST; dsDNA, one strand shown
T3 sequence: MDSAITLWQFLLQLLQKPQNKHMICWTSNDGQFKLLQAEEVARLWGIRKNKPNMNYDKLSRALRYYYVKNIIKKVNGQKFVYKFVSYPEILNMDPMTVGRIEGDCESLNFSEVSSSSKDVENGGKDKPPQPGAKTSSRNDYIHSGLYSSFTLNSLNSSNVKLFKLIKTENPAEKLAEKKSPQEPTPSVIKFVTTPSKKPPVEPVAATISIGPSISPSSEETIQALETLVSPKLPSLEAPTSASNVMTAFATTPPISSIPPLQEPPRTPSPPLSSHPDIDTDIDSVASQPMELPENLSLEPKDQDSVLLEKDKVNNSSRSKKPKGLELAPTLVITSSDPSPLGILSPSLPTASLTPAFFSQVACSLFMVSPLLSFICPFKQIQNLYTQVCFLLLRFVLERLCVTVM
Method in brief: as §1

ETV2 = molecular target: T4, ETV2 (Homo sapiens, UniProt O00321 1-342); settings: protein: recombinant; tags: N-terminal GST; dsDNA, one strand shown
T4 sequence: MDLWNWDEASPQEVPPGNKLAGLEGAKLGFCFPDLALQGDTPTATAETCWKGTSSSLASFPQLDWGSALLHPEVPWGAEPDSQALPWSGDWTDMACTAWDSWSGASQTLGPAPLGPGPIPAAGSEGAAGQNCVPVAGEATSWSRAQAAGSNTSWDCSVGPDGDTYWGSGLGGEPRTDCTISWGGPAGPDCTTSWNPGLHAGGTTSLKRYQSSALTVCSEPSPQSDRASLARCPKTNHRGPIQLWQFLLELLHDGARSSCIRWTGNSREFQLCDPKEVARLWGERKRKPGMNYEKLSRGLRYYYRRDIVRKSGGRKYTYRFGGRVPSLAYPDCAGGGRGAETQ
Method in brief: as §1

ELF3 = molecular target: T5, ELF3 (Homo sapiens, UniProt P78545 1-371); settings: protein: recombinant; tags: N-terminal GST; dsDNA, one strand shown
T5 sequence: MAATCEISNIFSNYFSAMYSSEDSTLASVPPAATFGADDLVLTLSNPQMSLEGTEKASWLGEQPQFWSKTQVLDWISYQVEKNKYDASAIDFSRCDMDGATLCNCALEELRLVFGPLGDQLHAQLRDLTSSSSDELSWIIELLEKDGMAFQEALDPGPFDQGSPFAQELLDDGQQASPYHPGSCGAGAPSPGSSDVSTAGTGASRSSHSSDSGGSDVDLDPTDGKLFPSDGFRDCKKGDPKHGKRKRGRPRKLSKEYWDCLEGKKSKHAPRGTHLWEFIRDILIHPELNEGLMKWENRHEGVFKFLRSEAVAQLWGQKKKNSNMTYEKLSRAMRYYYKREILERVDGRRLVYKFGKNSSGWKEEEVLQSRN
Method in brief: as §1

CRX = CRX (Homo sapiens, UniProt O43186 1-299); settings: protein: recombinant; tags: N-terminal GST; dsDNA, one strand shown
Method in brief: as §1

ETV1 = ETV1 (Homo sapiens, UniProt P50549 1-477); settings: protein: recombinant; tags: N-terminal GST; dsDNA, one strand shown
Method in brief: as §1

ERF = molecular target: T6, ERF (Homo sapiens, UniProt P50548 1-548); settings: protein: recombinant; tags: N-terminal GST; dsDNA, one strand shown
T6 sequence: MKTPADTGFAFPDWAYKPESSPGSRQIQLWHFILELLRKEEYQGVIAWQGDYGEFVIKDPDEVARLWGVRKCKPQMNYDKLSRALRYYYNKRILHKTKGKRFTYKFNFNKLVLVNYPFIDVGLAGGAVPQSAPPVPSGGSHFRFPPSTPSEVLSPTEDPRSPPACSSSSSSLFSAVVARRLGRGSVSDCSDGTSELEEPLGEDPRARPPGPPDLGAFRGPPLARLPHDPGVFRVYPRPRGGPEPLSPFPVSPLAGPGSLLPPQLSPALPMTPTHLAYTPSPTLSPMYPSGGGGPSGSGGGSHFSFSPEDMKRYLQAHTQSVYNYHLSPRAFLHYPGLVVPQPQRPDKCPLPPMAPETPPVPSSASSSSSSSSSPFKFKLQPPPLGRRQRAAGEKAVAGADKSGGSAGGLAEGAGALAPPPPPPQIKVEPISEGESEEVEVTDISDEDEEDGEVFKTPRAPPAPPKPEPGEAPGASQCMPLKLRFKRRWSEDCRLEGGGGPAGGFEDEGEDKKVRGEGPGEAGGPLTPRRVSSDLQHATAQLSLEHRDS
Method in brief: as §1

ETV3L = molecular target: T7, ETV3L (Homo sapiens, UniProt Q6ZN32 1-361); settings: protein: recombinant; tags: N-terminal GST; dsDNA, one strand shown
T7 sequence: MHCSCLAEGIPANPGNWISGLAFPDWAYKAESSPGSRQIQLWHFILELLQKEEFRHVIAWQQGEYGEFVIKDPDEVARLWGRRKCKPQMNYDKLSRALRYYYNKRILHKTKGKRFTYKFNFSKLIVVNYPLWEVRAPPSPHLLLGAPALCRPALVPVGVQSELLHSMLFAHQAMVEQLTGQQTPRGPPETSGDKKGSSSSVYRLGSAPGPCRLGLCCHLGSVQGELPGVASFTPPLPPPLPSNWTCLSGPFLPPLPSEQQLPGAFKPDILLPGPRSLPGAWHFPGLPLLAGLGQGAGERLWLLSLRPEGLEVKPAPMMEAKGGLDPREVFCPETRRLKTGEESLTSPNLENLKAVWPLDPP
Method in brief: as §1

ETS2 = molecular target: T8, ETS2 (Homo sapiens, UniProt P15036 1-469); settings: protein: recombinant; tags: N-terminal GST; dsDNA, one strand shown
T8 sequence: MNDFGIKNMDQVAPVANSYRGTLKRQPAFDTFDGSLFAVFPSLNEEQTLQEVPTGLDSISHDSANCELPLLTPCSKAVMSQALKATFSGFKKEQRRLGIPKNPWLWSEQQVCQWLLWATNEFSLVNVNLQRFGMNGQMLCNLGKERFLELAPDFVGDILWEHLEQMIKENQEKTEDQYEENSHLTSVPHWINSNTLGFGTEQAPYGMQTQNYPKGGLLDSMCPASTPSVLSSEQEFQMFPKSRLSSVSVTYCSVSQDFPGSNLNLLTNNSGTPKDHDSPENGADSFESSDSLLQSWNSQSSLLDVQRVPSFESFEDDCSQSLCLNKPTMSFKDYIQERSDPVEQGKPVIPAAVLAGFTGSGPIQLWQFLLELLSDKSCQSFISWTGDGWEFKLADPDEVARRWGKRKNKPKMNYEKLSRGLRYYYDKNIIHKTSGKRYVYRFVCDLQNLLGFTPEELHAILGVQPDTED
Method in brief: as §1

SPDEF = molecular target: T9, SPDEF (Homo sapiens, UniProt O95238 1-335); settings: protein: recombinant; tags: N-terminal GST; dsDNA, one strand shown
T9 sequence: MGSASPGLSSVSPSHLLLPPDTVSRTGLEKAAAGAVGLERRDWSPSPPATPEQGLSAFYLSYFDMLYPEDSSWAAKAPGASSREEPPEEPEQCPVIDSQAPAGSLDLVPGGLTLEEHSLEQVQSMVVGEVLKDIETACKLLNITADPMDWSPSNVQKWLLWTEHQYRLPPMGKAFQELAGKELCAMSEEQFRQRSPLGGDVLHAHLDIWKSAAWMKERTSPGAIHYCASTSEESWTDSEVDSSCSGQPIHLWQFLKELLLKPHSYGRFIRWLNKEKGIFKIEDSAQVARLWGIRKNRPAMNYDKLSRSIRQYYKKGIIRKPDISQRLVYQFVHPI
Method in brief: as §1

ETV7 = molecular target: T10, ETV7 (Homo sapiens, UniProt Q9Y603 1-341); settings: protein: recombinant; tags: N-terminal GST; dsDNA, one strand shown
T10 sequence: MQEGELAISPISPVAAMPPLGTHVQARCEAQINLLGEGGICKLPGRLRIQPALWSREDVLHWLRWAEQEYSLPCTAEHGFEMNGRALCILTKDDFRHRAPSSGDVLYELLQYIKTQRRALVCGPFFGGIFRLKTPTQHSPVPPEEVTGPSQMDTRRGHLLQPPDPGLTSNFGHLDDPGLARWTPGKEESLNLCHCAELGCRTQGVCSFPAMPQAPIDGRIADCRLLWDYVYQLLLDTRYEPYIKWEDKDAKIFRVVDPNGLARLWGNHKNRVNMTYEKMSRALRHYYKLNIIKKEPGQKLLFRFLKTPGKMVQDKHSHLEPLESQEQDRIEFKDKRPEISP
Method in brief: as §1

ELF5 = molecular target: T11, ELF5 (Homo sapiens, UniProt Q9UKW6-2 1-255); settings: protein: recombinant; tags: N-terminal GST; dsDNA, one strand shown
T11 sequence: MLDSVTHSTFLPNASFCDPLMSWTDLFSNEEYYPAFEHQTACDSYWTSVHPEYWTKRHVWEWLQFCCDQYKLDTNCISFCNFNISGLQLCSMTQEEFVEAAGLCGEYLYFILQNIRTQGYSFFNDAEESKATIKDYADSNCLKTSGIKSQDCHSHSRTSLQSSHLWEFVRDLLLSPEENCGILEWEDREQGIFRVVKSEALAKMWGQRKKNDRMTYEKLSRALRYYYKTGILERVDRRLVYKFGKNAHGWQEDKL
Method in brief: as §1

ETV3 = molecular target: T12, ETV3 (Homo sapiens, UniProt P41162-2 1-143); settings: protein: recombinant; tags: N-terminal GST; dsDNA, one strand shown
T12 sequence: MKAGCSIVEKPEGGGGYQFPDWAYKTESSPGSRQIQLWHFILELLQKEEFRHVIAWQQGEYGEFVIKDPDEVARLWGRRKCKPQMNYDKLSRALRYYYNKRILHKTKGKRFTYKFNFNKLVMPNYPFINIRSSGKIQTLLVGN
Method in brief: as §1

ETV6 = ETV6 (Homo sapiens, UniProt P41212 1-452); settings: protein: recombinant; tags: N-terminal GST; dsDNA, one strand shown
Method in brief: as §1

Sequence of ETV1 (P50549 whole entry): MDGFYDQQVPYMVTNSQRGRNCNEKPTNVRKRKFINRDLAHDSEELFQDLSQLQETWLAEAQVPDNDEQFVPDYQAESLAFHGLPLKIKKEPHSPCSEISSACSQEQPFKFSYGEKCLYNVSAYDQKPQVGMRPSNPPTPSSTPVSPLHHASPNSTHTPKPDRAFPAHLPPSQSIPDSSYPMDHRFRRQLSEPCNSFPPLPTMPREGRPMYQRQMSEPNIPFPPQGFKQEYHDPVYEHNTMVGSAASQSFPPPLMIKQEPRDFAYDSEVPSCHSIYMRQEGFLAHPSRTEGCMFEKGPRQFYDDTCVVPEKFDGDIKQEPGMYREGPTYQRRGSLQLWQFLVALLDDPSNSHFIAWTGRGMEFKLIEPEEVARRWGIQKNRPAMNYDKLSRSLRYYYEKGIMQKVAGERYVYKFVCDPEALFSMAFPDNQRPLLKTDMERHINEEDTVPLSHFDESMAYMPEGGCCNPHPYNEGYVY
Sequence of HSF1 (Q00613 whole entry): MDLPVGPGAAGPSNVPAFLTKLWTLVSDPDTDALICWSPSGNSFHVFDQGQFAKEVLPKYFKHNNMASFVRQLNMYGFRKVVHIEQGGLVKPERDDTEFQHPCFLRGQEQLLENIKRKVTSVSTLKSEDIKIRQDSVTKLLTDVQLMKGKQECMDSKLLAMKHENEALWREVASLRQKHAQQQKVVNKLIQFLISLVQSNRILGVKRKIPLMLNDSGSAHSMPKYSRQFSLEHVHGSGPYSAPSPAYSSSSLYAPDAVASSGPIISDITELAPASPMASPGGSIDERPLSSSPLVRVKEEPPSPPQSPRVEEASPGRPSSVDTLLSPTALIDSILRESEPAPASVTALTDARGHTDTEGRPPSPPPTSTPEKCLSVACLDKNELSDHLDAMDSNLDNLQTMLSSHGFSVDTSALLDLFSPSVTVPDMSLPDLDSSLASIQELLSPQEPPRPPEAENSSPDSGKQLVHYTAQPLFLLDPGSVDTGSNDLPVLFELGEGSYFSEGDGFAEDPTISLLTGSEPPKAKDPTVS
Sequence of CRX (O43186 whole entry): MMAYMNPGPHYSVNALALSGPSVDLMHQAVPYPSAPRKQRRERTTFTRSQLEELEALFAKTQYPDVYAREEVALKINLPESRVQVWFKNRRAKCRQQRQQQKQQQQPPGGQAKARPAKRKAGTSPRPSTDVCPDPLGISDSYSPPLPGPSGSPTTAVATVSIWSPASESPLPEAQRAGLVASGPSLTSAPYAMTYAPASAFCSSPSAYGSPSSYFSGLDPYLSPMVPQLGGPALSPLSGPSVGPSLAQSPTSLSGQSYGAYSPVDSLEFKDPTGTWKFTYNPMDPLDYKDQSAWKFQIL
Sequence of ETV5 (P41161 whole entry): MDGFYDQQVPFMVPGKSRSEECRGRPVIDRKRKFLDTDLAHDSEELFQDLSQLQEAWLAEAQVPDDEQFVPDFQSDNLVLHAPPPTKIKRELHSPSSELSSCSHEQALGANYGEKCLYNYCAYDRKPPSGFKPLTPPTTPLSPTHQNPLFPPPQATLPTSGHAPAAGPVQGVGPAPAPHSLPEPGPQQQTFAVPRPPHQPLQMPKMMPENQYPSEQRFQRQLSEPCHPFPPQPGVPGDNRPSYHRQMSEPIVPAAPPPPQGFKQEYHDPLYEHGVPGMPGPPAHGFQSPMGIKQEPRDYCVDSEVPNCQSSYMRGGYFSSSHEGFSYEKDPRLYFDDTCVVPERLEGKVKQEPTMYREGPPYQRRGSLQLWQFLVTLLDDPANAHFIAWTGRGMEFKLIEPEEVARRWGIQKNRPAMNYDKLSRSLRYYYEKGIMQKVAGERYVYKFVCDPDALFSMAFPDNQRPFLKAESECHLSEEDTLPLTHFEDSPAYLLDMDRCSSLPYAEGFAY
Sequence of ELF4 (Q99607 whole entry): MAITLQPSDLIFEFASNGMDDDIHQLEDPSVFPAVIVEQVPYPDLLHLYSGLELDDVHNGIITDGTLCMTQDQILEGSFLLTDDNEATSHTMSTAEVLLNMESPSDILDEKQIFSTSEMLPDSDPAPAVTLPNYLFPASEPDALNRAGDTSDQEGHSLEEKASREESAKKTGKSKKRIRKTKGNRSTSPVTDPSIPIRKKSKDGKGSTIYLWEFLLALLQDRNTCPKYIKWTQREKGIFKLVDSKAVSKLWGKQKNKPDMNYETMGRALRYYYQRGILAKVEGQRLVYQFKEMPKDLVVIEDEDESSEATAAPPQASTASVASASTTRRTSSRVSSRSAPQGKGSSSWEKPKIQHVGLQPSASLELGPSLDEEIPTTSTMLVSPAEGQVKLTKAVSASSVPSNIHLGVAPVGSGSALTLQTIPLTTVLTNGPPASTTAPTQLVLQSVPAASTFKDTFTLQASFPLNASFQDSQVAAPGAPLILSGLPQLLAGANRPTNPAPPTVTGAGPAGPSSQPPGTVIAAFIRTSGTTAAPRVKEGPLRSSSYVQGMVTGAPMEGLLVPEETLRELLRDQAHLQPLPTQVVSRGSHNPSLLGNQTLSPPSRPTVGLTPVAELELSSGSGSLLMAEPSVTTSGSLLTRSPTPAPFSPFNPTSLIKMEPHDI
Sequence of ETV6 (P41212 whole entry): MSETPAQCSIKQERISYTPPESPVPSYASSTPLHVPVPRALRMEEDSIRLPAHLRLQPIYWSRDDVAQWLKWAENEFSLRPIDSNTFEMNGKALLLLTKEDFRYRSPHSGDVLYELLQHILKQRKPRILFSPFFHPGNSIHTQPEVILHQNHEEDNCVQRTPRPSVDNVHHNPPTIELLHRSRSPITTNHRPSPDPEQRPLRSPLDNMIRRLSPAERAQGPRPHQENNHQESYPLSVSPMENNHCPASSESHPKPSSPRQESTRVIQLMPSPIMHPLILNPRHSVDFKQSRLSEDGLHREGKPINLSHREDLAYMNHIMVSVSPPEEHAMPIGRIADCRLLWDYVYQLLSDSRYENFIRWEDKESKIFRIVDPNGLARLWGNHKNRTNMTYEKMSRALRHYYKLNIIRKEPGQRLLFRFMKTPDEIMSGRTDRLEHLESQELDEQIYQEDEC

Question: Which binding signal (FEV) does the source give for GCGCTT here?
Answer: 1.37 fold enrichment (6-mer frequency, TF over GST control)

Question: What about the binding signal (ETV5) of the same sequence?
Answer: 1.29 fold enrichment (6-mer frequency, TF over GST control)

Question: And the binding signal (HSF1)?
Answer: 1.16 fold enrichment (6-mer frequency, TF over GST control)

Question: And the binding signal (SPIC)?
Answer: 1.26 fold enrichment (6-mer frequency, TF over GST control)

Question: And the binding signal (ELF4)?
Answer: 1.24 fold enrichment (6-mer frequency, TF over GST control)

Question: What about the binding signal (ELK4) of the same sequence?
Answer: 1.36 fold enrichment (6-mer frequency, TF over GST control)

Question: And the binding signal (ETV2)?
Answer: 1.12 fold enrichment (6-mer frequency, TF over GST control)

Question: And the binding signal (ELF3)?
Answer: 1.04 fold enrichment (6-mer frequency, TF over GST control)

Question: What about the binding signal (CRX) of the same sequence?
Answer: 1.39 fold enrichment (6-mer frequency, TF over GST control)

Question: And the binding signal (ETV1)?
Answer: 1.3 fold enrichment (6-mer frequency, TF over GST control)

Question: And the binding signal (ERF)?
Answer: 1.42 fold enrichment (6-mer frequency, TF over GST control)

Question: What about the binding signal (ETV3L) of the same sequence?
Answer: 1.3 fold enrichment (6-mer frequency, TF over GST control)

Question: And the binding signal (ETS2)?
Answer: 1.37 fold enrichment (6-mer frequency, TF over GST control)

Question: What about the binding signal (SPDEF) of the same sequence?
Answer: 1.2 fold enrichment (6-mer frequency, TF over GST control)

Question: What about the binding signal (ETV7) of the same sequence?
Answer: 1.34 fold enrichment (6-mer frequency, TF over GST control)

Question: And the binding signal (ELF5)?
Answer: 1.31 fold enrichment (6-mer frequency, TF over GST control)

Question: And the binding signal (ETV3)?
Answer: 1.42 fold enrichment (6-mer frequency, TF over GST control)

Question: What about the binding signal (ETV6) of the same sequence?
Answer: 1.33 fold enrichment (6-mer frequency, TF over GST control)

Source: paper PMC7862700, “An all-to-all approach to the identification of sequence-specific readers for epigenetic DNA modifications on cytosine”
